Outcome and AC50 data for ten compounds are collected here from PubChem BioAssay (EPA / NIEHS).

Read-out in assay [1]: Interleukin-8 (IL8), CXCL8 (gene 3576)
Kind of assay: BSK_MyoF_IL8: BioMAP Diversity Plus: MyoF Assay for Interleukin-8 (IL8) Biomarker Activity (AID 2284261). The conditions noted are these: primary human lung fibroblasts. The method in brief:
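DMSO-normalised, upward-fitted IL-8 ELISA signal; human lung fibroblasts, 24 h chemical treatment.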

Read-out in the next assay: Decorin, DCN (gene 1634)
Kind of assay: BSK_MyoF_Decorin: BioMAP Diversity Plus: MyoF Assay for Decorin Biomarker Activity (AID 2284265). The conditions noted are these: primary human lung fibroblasts. The essentials: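 In this multiplexed fibroblast system, secreted or surface decorin is detected by ELISA one day after dosing, with increases scored against the DMSO vehicle.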

The nature of assay [2]: BSK_MyoF_SRB: Viability Assessment in the BioMAP Diversity Plus: MyoF Assay (AID 2284267).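 Further: total protein by SRB absorbance in parallel cultures as cytotoxicity measure; cells assessed 24 h after compound addition.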 The conditions noted are these: primary human lung fibroblasts. The method in brief: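 Human lung fibroblasts dosed with chemical and assessed 24 h later for overt cytotoxicity in parallel cultures. Total protein quantified by sulforhodamine B staining (0.1% SRB after 10% TCA fixation), read at 560 nm, analysed in positive direction versus DMSO baseline.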

Read-out in assay [3]: Matrix Metallopeptidase 1 (MMP1), MMP1 (gene 4312)
Kind of assay: BSK_MyoF_MMP1: BioMAP Diversity Plus: MyoF Assay for Matrix Metallopeptidase 1 (MMP1) Biomarker Activity (AID 2284268). The conditions noted are these: primary human lung fibroblasts. The essentials:
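Fibroblasts from human lung receive compound for 24 h before ELISA quantitation of MMP1. DMSO serves as baseline, and the endpoint is fitted for signal gain.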

Read-out in assay [4]: Intercellular Adhesion Molecule 1 (ICAM1), ICAM1 (gene 3383)
Kind of assay: BSK_BE3C_ICAM1: BioMAP Diversity Plus: BE3C Assay for Intercellular Adhesion Molecule 1 (ICAM1) Biomarker Activity (AID 2284278).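 Further: cell-surface ICAM-1 protein level quantified by ELISA.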 The conditions noted are these: primary human bronchial epithelial cells. The method in brief: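 Primary human bronchial epithelial cells were exposed to compound for 24 h, after which cell-surface ICAM-1 was quantified by ELISA. Activity was fitted in the gain-of-signal direction against DMSO as negative control and baseline.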

Read-out in assay [5]: Interferon-inducible T-cell alpha chemoattractant (ITAC), CXCL11 (gene 6373)
Kind of assay: BSK_BE3C_ITAC: BioMAP Diversity Plus: BE3C Assay for Interferon-inducible T-cell alpha chemoattractant (ITAC) Biomarker Activity (AID 2284279). The conditions noted are these: primary human bronchial epithelial cells. The essentials: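 ELISA for I-TAC in primary human bronchial epithelial cultures 24 h post-treatment, fitted relative to DMSO baseline in positive direction. Cytotoxicity checked in parallel cultures by sulforhodamine B protein staining.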

Read-out in assay [6]: Interleukin-8 (IL8), CXCL8 (gene 3576)
Kind of assay: BSK_BE3C_IL8: BioMAP Diversity Plus: BE3C Assay for Interleukin-8 (IL8) Biomarker Activity (AID 2284280). The conditions noted are these: primary human bronchial epithelial cells. The method in brief:
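IL-8 signal gain, normalised to DMSO vehicle, was scored after a 24 h chemical exposure of primary human bronchial epithelial cells, with detection by ELISA.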

Read-out in assay [7]: Epidermal growth factor receptor (EGFR), EGFR (gene 1956)
Kind of assay: BSK_BE3C_EGFR: BioMAP Diversity Plus: BE3C Assay for Epidermal growth factor receptor (EGFR) Biomarker Activity (AID 2284281). The conditions noted are these: primary human bronchial epithelial cells. The essentials: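 Compound is added to human bronchial epithelial cells, cells incubate 24 h, then EGFR is detected by ELISA. Values reflect positive-direction fitting relative to DMSO.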

Read-out in the next assay: KRT18 (gene 3875)
Kind of assay: BSK_BE3C_Keratin818: BioMAP Diversity Plus: BE3C Assay for Keratin 818 Biomarker Activity (AID 2284282). The conditions noted are these: primary human bronchial epithelial cells. The essentials:
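Human primary bronchial epithelial cells in the BE3C system were exposed to test chemical for 24 h, then Keratin 8/18 was quantified by ELISA. Activity was fitted in the positive direction against DMSO as negative control and baseline.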

Read-out in assay [8]: Matrix Metallopeptidase 9 (MMP9), MMP9 (gene 4318)
Kind of assay: BSK_BE3C_MMP9: BioMAP Diversity Plus: BE3C Assay for Matrix Metallopeptidase 9 (MMP9) Biomarker Activity (AID 2284283). The conditions noted are these: primary human bronchial epithelial cells. The essentials: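 Endpoint is the ELISA MMP-9 signal in human primary bronchial epithelial cultures taken 24 h after chemical dosing. DMSO serves as negative control and baseline, with gain-of-signal fitting.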

Read-out in assay [9]: Plasminogen activator inhibitor-1 (PAI1), SERPINE1 (gene 5054)
Kind of assay: BSK_CASM3C_PAI1: BioMAP Diversity Plus: CASM3C Assay for Plasminogen activator inhibitor-1 (PAI1) Biomarker Activity (AID 2284284).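 Further: PAI-1 protein level measured by ELISA 24 h after dosing.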 The conditions noted are these: primary human coronary artery smooth muscle cells.

Read-out in assay [10]: Monocyte Chemoattractant Protein-1 (MCP1), CCL2 (gene 6347)
Kind of assay: BSK_hDFCGF_MCP1: BioMAP Diversity Plus: hDFCGF Assay for Monocyte Chemoattractant Protein-1 (MCP1) Biomarker Activity (AID 2284285). The conditions noted are these: primary human foreskin fibroblasts. The method in brief:
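Human foreskin fibroblasts (hDFCGF system) were exposed to compound and secreted MCP-1 was measured by ELISA after 24 hours. Activity was fitted relative to DMSO. Cytotoxicity was checked by SRB total-protein staining in parallel cultures.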

Read-out in assay [11]: Intercellular Adhesion Molecule 1 (ICAM1), ICAM1 (gene 3383)
Kind of assay: BSK_hDFCGF_ICAM1: BioMAP Diversity Plus: hDFCGF Assay for Intercellular Adhesion Molecule 1 (ICAM1) Biomarker Activity (AID 2284287). The conditions noted are these: primary human foreskin fibroblasts. The method in brief: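 Primary human foreskin fibroblasts (hDFCGF system) dosed with chemical; ICAM-1 quantified by ELISA at 24 h relative to DMSO. Parallel SRB total-protein staining to assess overt cytotoxicity.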

Read-out in assay [12]: TIMP metallopeptidase inhibitor 2 (TIMP2), TIMP2 (gene 7077)
Kind of assay: BSK_hDFCGF_TIMP2: BioMAP Diversity Plus: hDFCGF Assay for TIMP metallopeptidase inhibitor 2 (TIMP2) Biomarker Activity (AID 2284289). The conditions noted are these: primary human foreskin fibroblasts. The method in brief: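 Primary human foreskin fibroblasts in the hDFCGF system, dosed for 24 h; TIMP-2 level measured by ELISA, fitted in the positive direction against DMSO; cytotoxicity checked in parallel by sulforhodamine B total protein staining.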

Read-out in assay [13]: Thrombomodulin, THBD (gene 7056)
Kind of assay: BSK_LPS_Thrombomodulin: BioMAP Diversity Plus: LPS Assay for Thrombomodulin Biomarker Activity (AID 2284296). The conditions noted are these: primary human HUVEC with PBMC. The method in brief: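 Human umbilical vein endothelial cells co-cultured with PBMC and stimulated with LPS; cell-surface thrombomodulin measured by ELISA 24 hours after compound. Gain or loss versus DMSO; cytotoxicity checked by SRB staining in parallel cultures.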

Assay [14] can be described thus: IUF_NPC2c_oligodendrocyte_migration_120hr: Leibniz Research Institute for Environmental Medicine (IUF) 120-hour Neural Progenitor Cell Migration Assay for Oligodendrocyte Migration (NPC2c) (AID 2284297).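 Further: O4-positive oligodendrocyte migration distance divided by radial glia migration distance.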 The essentials: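 Using fetal brain neural progenitor spheres differentiating in N2 medium at 37C, compounds were present for 120 h. Oligodendrocyte migration distance, normalized to radial glia migration, was measured from imaged O4 staining.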

Assay [15] is described as follows: IUF_NPC2a_radial_glia_migration_120hr: Leibniz Research Institute for Environmental Medicine (IUF) 120-hour Neural Progenitor Cell Migration Assay for Radial Glia Migration (NPC2a) (AID 2284298). The method in brief: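 Exposure of 0.3 mm primary hNPC spheres runs day 0 to 120 h with a half-volume medium change at day 3. Fixed cells get Hoechst staining; high-content analysis of nuclear positions yields radial glia migration distance per well, compared against DMSO controls.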

A short description of assay [16]: IUF_NPC2a_radial_glia_migration_72hr: Leibniz Research Institute for Environmental Medicine (IUF) 72-hour Neural Progenitor Cell Migration Assay for Radial Glia Migration (NPC2a) (AID 2284299). The essentials:
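Human fetal cortex (GW 16-19) neural progenitor spheres, 0.3 mm, plated on poly-D-lysine/laminin in N2 differentiation medium with compound from day 0. Radial glia migration distance (um, sphere core edge to migration edge) measured manually in four directions on 72 h brightfield images; well mean used.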

A short description of assay [17]: IUF_NPC2b_neuronal_migration_120hr: Leibniz Research Institute for Environmental Medicine (IUF) 120-hour Neural Progenitor Cell Migration Assay for Neuron Migration (NPC2b) (AID 2284300). The essentials: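 Fetal human NPC spheres migrate on PDL/laminin during 120 h compound treatment; neuronal migration distance, glia-normalized, scored versus DMSO control.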
Assay [18] in a line: IUF_NPC3_neuronal_differentiation_120hr: Leibniz Research Institute for Environmental Medicine (IUF) 120-hour Neuronal Differentiation Assay (NPC3) (AID 2284301). The method in brief:
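Single 0.3 mm neurospheres from human fetal cortex were plated in differentiation medium containing test compound. Medium was half-replaced on day 3. After 120 h cells were fixed, immunostained and imaged, and neuronal fraction was scored against DMSO control.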

Structures are written as SMILES. “And” between values parts separate entries of the source, which are not always exact repeats. Equal entries are not always repeated. Some structures have more than one record in an assay (separate samples or runs), and their calls can disagree. The source made the active and inactive calls. How the source made its calls: active means hit-call score of the fitted dose curve at least 0.9, where 1 is the maximum; inactive means score below 0.9.

With `CCCCN(CCCC)C(=O)N(CCCC)CCCC`, the outcome in [1] is “inactive”; with Decorin, DCN (gene 1634), “inactive”. Further, the AC50 in assay [2] is 11 µM (active); in [3], 7.64 µM (active).

With `CC1(C)CCC[C@]2(C)[C@H]3CCO[C@]3(C)CC[C@@H]12`, the result (in assay [4]; in [5]; in assay [6]; in assay [7]; in the assay with KRT18 (gene 3875); in assay [8]) was inactive. The outcome in [9] and in assay [13] was inactive. In addition, the AC50 was 27 µM (active) in assay [6]; 33.1 µM (active) in assay [7]; 30.8 µM (active) with KRT18 (gene 3875); 31.6 µM (active) in [8]; 30.6 µM (active) and 30.5 µM (active) in [10]; 37.5 µM (active) and 37.8 µM (active) in [11]. In [12], the AC50 was 36.4 µM (active) and 37.9 µM (active).

As to `Clc1cc(Cl)c(-c2c(Cl)c(Cl)cc(Cl)c2Cl)cc1Cl`, the AC50 in assay [1] is 7.14 µM (active); in [2], 11.6 µM (active); in assay [3] it was 2.61 µM (active). The outcome with Decorin, DCN (gene 1634) was inactive.

Take `CC1(C)C2=CCCC(C)(C)[C@]23CC[C@H]1C3`: the outcome in assay [1] is “inactive”; in the assay with Decorin, DCN (gene 1634), “inactive”. The AC50 in [2] is 30.9 µM (active); in [3] it was 31.2 µM (active).

As for `CCC(C)c1cc([N+](=O)[O-])cc([N+](=O)[O-])c1OC(=O)OC(C)C` (stereo unspecified), the AC50 in assay [1] was 35.8 µM (active); with Decorin, DCN (gene 1634), 24.4 µM (active); in assay [2], 13.4 µM (active); in assay [3] it was 20 µM (active).

Regarding `Oc1c(Cl)cc(Cl)c(Cl)c1Cc1c(O)c(Cl)cc(Cl)c1Cl`, the AC50 in [1] is 13 µM (active); in [2], 5.13 µM (active); in [3] it was 0.198 µM (active); in [14] it was 0.124 µM (active); in assay [15] it was 0.272 µM (active); in assay [16], 0.38 µM (active). Moreover, the AC50 in [17] is 0.566 µM (active); in assay [18], 0.472 µM (active). Moreover, the outcome in the assay with Decorin, DCN (gene 1634) was inactive.

Take `C=C(C)[C@H]1CC=C(C)C(=O)C1`: the outcome in assay [1] is “inactive”; with Decorin, DCN (gene 1634), “inactive”; in assay [2], “inactive”; in assay [3], “inactive”.

Consider `CC(C)(C)CC(C)(C)c1ccc(OCCOCC[N+](C)(C)Cc2ccccc2)cc1`, for which the AC50 in assay [1] is 5 µM (active); in assay [2], 7.98 µM (active). Moreover, the outcome in the assay with Decorin, DCN (gene 1634) is “inactive”; in assay [3], “inactive”.

In the case of `COc1ccc(OC)c(N=Nc2c(O)ccc3ccccc23)c1`, the AC50 is 0.0788 µM (active) in assay [1], 6.83 µM (active) in assay [2] and 10.3 µM (active) in assay [3]. Besides, in the assay with Decorin, DCN (gene 1634), the outcome was inactive.

As to `c1ccc2cc(Nc3ccc(Nc4ccc5ccccc5c4)cc3)ccc2c1`, the outcome is “inactive” in assay [1]; “inactive” with Decorin, DCN (gene 1634); “inactive” in [2]; “inactive” in [3].

For orientation: AC50 means the concentration giving half of the maximal activity seen.
